Reference: PubChem BioAssay (NCATS)
Records with an inconclusive call do not appear. Where a call stands in place of a potency, no number is given. Calls of active or inactive are those of the source. Unless noted, calls follow the shape of the dose curve; as a rule, active = well fitted curve in the direction sought with a large enough effect; inconclusive = small, poorly fitted or top-dose-only effect, or another doubt; inactive = no such curve, though single readings can be large; an effect the other way counts as inactive or inconclusive.

Columns and labels:
[1] = NS1 protein of Zika virus - qHTS assay to identify small molecule inhibitors in human HEK 293 cells (AID 1347053); also: series mostly up to about 46 µM; nearly all actives have a fitted effect of over 55% in size
Procedure, shortened: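 HEK 293 cells pretreated with compound for 1 h, then infected with ZIKV MR766 (MOI 0.5) for 24 h at 37 C. NS1 detected by TR-FRET with two anti-NS1 antibodies; normalized to uninfected (0%) and infected (100%) wells.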

[2] = qHTS of pediatric cancer cell lines to identify multiple opportunities for drug repurposing: Primary screen for U-2 OS cells (AID 1347096); also: nearly all actives have a fitted effect of over 50% in size; also: potency is read from the fitted curve at half-maximal effect
Procedure, shortened: (§1)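 Cells (500-1,000/well) rested 5 h, then received compounds for 48 h; metabolically active cells were measured by CellTiter-Glo luminescence. Final concentrations spanned up to 46 µM (MIPE, 11-point) or 0.59 nM-46 µM (NPC, 8-point) in primary screens, 11-point in follow-ups.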

[3] = qHTS of pediatric cancer cell lines to identify multiple opportunities for drug repurposing: Primary screen for LAN-5 cells (AID 1347100); also: potency is read from the fitted curve at half-maximal effect
Procedure, shortened: as §1

[4] = qHTS of pediatric cancer cell lines to identify multiple opportunities for drug repurposing: Primary screen for TC32 cells (AID 1347089); also: nearly all actives have a fitted effect of over 60% in size
Procedure, shortened: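 Measured quantity: luminescence from CellTiter-Glo, reflecting metabolically active TC32 cells following 48 h of compound. Curves came straight from multi-point titrations, with 8 or 11 points in primary and 11 in confirmatory screening.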

[5] = qHTS of pediatric cancer cell lines to identify multiple opportunities for drug repurposing: Primary screen for DAOY cells (AID 1347090); also: nearly all actives have a fitted effect of over 55% in size; also: potency is read from the fitted curve at half-maximal effect
Procedure, shortened: (§2)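 Cell viability, CellTiter-Glo luminescence; 500-1,000 cells/well, 8- or 11-point titration, 48 h compound exposure at 37 degrees C, 5% CO2. Controls: DMSO neutral, bortezomib 2.3 µM final as positive.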

[6] = qHTS of pediatric cancer cell lines to identify multiple opportunities for drug repurposing: Primary screen for SJ-GBM2 cells (AID 1347091); also: potency is read from the fitted curve at half-maximal effect
Procedure, shortened: as §2

[7] = qHTS of pediatric cancer cell lines to identify multiple opportunities for drug repurposing: Primary screen for A673 cells (AID 1347092); also: nearly all actives have a fitted effect of over 45% in size; also: potency is read from the fitted curve at half-maximal effect
Procedure, shortened: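 Cells are plated, rested 5 h, dosed by pintool, incubated 48 h, then lysed with CellTiter-Glo and read by luminescence. DMSO is the neutral control; bortezomib at 2.3 uM final is the positive control.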

[8] = qHTS of pediatric cancer cell lines to identify multiple opportunities for drug repurposing: Primary screen for BT-37 cells (AID 1347094); also: potency is read from the fitted curve at half-maximal effect
Procedure, shortened: (§3)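 Cells plated at 500-1,000/well in growth medium, compounds added after 5 h. MIPE tested at 11 points (from 0.78 nM), NPC at 8 points (from 0.59 nM). CellTiter-Glo luminescence after 48 h; concentration-response curves from primary screen.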

[9] = qHTS of pediatric cancer cell lines to identify multiple opportunities for drug repurposing: Primary screen for NB-EBc1 cells (AID 1347095); also: potency is read from the fitted curve at half-maximal effect
Procedure, shortened: as §3

[10] = qHTS of pediatric cancer cell lines to identify multiple opportunities for drug repurposing: Primary screen for Saos-2 cells (AID 1347097); also: nearly all actives have a fitted effect of over 40% in size; also: potency is read from the fitted curve at half-maximal effect
Procedure, shortened: as §3

[11] = qHTS of pediatric cancer cell lines to identify multiple opportunities for drug repurposing: Primary screen for NB1643 cells (AID 1347099); also: nearly all actives have a fitted effect of over 50% in size; also: potency is read from the fitted curve at half-maximal effect
Procedure, shortened: as §3

[12] = qHTS of pediatric cancer cell lines to identify multiple opportunities for drug repurposing: Primary screen for BT-12 cells (AID 1347101); also: nearly all actives have a fitted effect of over 25% in size; also: potency is read from the fitted curve at half-maximal effect
Procedure, shortened: as §1

[13] = qHTS of pediatric cancer cell lines to identify multiple opportunities for drug repurposing: Primary screen for Rh18 cells (AID 1347102); also: nearly all actives have a fitted effect of over 65% in size; also: potency is read from the fitted curve at half-maximal effect
Procedure, shortened: as §1

[14] = qHTS of pediatric cancer cell lines to identify multiple opportunities for drug repurposing: Primary screen for OHS-50 cells (AID 1347103); also: nearly all actives have a fitted effect of over 40% in size; also: potency is read from the fitted curve at half-maximal effect
Procedure, shortened: as §1

[15] = molecular target: T1, Tyrosine-protein phosphatase non-receptor type substrate 1 (Homo sapiens) + Leukocyte surface antigen CD47 (Homo sapiens) (UniProt P78324+Q08722); assay: CD47-SIRPalpha protein protein interaction - LANCE assay qHTS validation (AID 1347057; active = well fitted curve in the direction sought with a large enough effect in the signal ratio, with a control signal flat, not every such curve was filed as active; the % refers to the signal ratio; also: series mostly up to about 38 µM)
T1 sequence (P78324 whole entry, looked up): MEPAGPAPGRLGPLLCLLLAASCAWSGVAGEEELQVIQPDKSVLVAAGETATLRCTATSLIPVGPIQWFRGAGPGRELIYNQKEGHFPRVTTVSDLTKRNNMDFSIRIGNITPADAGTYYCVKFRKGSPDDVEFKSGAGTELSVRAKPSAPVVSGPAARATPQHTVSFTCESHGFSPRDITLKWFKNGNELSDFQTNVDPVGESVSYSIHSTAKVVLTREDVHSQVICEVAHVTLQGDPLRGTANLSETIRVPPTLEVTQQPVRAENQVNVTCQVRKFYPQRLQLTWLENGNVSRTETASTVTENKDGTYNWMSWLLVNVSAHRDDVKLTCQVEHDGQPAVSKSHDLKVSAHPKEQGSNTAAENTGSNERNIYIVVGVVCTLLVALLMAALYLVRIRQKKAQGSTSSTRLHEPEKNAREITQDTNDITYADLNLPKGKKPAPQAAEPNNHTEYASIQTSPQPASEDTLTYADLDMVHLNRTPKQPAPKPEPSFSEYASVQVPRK
T1 sequence (Q08722 whole entry, looked up): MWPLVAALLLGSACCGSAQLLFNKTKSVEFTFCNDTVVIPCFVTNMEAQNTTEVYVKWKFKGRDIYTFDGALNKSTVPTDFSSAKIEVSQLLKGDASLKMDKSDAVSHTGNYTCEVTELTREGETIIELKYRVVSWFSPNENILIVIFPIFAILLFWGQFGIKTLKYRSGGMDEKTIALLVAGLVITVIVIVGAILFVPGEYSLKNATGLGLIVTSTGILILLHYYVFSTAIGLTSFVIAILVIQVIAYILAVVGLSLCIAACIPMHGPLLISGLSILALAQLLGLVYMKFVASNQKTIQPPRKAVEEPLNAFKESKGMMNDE
Procedure, shortened: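 First, His-tagged CD47 and Eu-labelled anti-His antibody met the compound for 30 min; next, site-specifically biotinylated SIRPalpha was added for 30 min; finally streptavidin-APC was added before reading the TR-FRET ratio.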

[16] = molecular target: T1, Tyrosine-protein phosphatase non-receptor type substrate 1 (Homo sapiens) + Leukocyte surface antigen CD47 (Homo sapiens); assay: CD47-SIRPalpha protein protein interaction - HTRF assay qHTS validation (AID 1347058; active = well fitted curve in the direction sought with a large enough effect in the signal ratio, not every such curve was filed as active; the % refers to the signal ratio;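 also: recombinant soluble extracellular CD47 with His tag and biotinylated SIRPalpha domains; series mostly up to about 38 µM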)
Procedure, shortened: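 TR-FRET read (Ch1/Ch2 ratio) of soluble extracellular CD47 and Avi-biotinylated SIRPalpha domains in PBS pH 7.4 with 0.05% IGEPAL; 7-point compound titration. Sequential 30 min room-temperature steps; non-biotinylated SIRPalpha as control inhibitor.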

[17] = molecular target: T1, Tyrosine-protein phosphatase non-receptor type substrate 1 (Homo sapiens) + Leukocyte surface antigen CD47 (Homo sapiens); assay: CD47-SIRPalpha protein protein interaction - Alpha assay qHTS validation (AID 1347059);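 also: bead proximity luminescence from CD47 binding SIRPalpha after compound preincubation with SIRPalpha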
Procedure, shortened: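 Binding is measured by AlphaScreen proximity: Ni-NTA acceptor beads capture His-CD47, streptavidin donor beads capture biotin-SIRPalpha. Each of three additions (SIRPalpha with compound, CD47, beads) incubates 30 min at room temperature protected from light.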

[18] = molecular target: Parathyroid hormone/parathyroid hormone-related peptide receptor (Homo sapiens) (UniProt Q03431); assay: qHTS for PTHR1 Agonists: Optimization Screen against the NCGC LOPAC library (AID 1347079);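 also: GloSensor cAMP luminescence in HEK-293 GP2 cells expressing human PTHR1 with IBMX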
Sequence of Parathyroid hormone/parathyroid hormone-related peptide receptor (Homo sapiens) (Q03431 whole entry, looked up): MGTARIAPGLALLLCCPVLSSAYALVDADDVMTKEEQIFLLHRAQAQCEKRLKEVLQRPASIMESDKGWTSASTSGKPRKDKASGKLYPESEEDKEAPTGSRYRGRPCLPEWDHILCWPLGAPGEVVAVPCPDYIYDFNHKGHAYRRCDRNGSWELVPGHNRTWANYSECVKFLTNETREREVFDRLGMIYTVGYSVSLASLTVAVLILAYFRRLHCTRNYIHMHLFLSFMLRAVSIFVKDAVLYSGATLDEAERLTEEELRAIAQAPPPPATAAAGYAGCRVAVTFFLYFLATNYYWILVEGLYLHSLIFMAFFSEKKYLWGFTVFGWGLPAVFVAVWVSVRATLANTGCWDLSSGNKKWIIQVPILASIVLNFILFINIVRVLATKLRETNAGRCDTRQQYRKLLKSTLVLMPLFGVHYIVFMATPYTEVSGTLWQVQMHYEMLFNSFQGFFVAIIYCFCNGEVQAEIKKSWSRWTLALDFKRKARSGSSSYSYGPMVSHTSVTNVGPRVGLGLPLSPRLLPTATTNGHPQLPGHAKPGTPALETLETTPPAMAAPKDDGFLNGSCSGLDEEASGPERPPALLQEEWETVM
Procedure, shortened: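 Compounds were tested across a qHTS titration. PTHR1-expressing GP2 cells report cAMP rises via GloSensor luminescence after 1 hr compound exposure at 37C with IBMX present.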

[19] = qHTS of pediatric cancer cell lines to identify multiple opportunities for drug repurposing: Primary screen for SK-N-MC cells (AID 1347093); also: potency is read from the fitted curve at half-maximal effect
Procedure, shortened: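 Metabolically active cells were quantified by ATP-dependent luminescence (CellTiter-Glo, 15 min at room temperature) following 48 h treatment. Cells had been plated at 500-1,000 per well and settled for 5 h beforehand.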

[20] = qHTS of pediatric cancer cell lines to identify multiple opportunities for drug repurposing: Primary screen for SK-N-SH cells (AID 1347098); also: nearly all actives have a fitted effect of over 65% in size; also: potency is read from the fitted curve at half-maximal effect
Procedure, shortened: as §1

CN1CCc2cccc3c2[C@H]1Cc1ccc(O)c(O)c1-3
Potency [1]: inactive | Potency [2]: inactive | Potency [3]: 11.9 µM (active)

C[C@@H](O)[C@H]1C(=O)N2C(C(=O)O)=C(S[C@@H]3CN[C@H](CNS(N)(=O)=O)C3)[C@H](C)[C@H]12
Potency [4]: inactive | Potency [5]: inactive | Potency [6]: inactive | Potency [7]: inactive | Potency [8]: inactive | Potency [9]: inactive | Potency [2]: inactive | Potency [10]: inactive | Potency [11]: inactive | Potency [3]: inactive | Potency [12]: inactive | Potency [13]: inactive | Potency [14]: inactive

CC(C)(C)NC[C@H](O)COc1nsnc1N1CCOCC1
outcome [15]: inactive | outcome [16]: inactive | outcome [17]: inactive | outcome [18]: inactive | Potency [5]: inactive | Potency [6]: inactive | Potency [7]: inactive | Potency [19]: inactive | Potency [8]: inactive | Potency [9]: inactive | Potency [2]: inactive | Potency [10]: inactive | Potency [20]: inactive | Potency [11]: inactive | Potency [3]: inactive | Potency [12]: inactive | Potency [13]: inactive

COc1ccc(C(Cl)=C(c2ccc(OC)cc2)c2ccc(OC)cc2)cc1
Potency [1]: inactive | Potency [5]: inactive | Potency [19]: inactive | Potency [20]: inactive | Potency [11]: inactive | Potency [13]: inactive

CCCCCCCCCCCCCCCC(=O)O
Potency [1]: inactive | Potency [7]: inactive | Potency [19]: inactive | Potency [8]: inactive | Potency [9]: inactive | Potency [2]: inactive | Potency [20]: inactive | Potency [11]: inactive | Potency [3]: inactive | Potency [12]: inactive | Potency [13]: inactive | Potency [14]: inactive

CC(C)=CCOc1ccc(/C=C/C(=O)c2ccc(OCC=C(C)C)cc2OCC(=O)O)cc1
Potency [1]: inactive | Potency [19]: 21.1 µM (active) | Potency [8]: inactive | Potency [2]: inactive | Potency [11]: 23.7 µM (active) | Potency [13]: inactive

CCc1cc(Cl)c(OC)c(C(=O)NC[C@@H]2CCCN2CC)c1O
Potency [4]: inactive | Potency [5]: inactive | Potency [6]: inactive | Potency [7]: inactive | Potency [19]: inactive | Potency [8]: inactive | Potency [9]: inactive | Potency [2]: inactive | Potency [10]: inactive | Potency [20]: inactive | Potency [11]: inactive | Potency [3]: inactive | Potency [12]: inactive | Potency [13]: inactive

Nc1nc(-c2ccccc2)c(Br)c(=O)[nH]1
Potency [1]: inactive | Potency [5]: inactive | Potency [7]: inactive | Potency [19]: inactive | Potency [8]: inactive | Potency [9]: inactive | Potency [2]: inactive | Potency [11]: inactive | Potency [3]: inactive | Potency [12]: inactive | Potency [13]: inactive | Potency [14]: inactive

CC[C@]12CCCN3CCc4c(n(c5ccccc45)C(=O)C1)[C@@H]32
Potency [1]: inactive | Potency [6]: 5.96 µM (active) | Potency [7]: 10.6 µM (active) | Potency [19]: 5.96 µM (active) | Potency [9]: 1.88 µM (active) | Potency [2]: inactive | Potency [10]: 13.3 µM (active) | Potency [11]: inactive | Potency [14]: 27.6 µM (active)

O=C(O)CCNC(=O)c1ccccc1
Potency [4]: inactive | Potency [5]: inactive | Potency [6]: inactive | Potency [7]: inactive | Potency [19]: inactive | Potency [8]: inactive | Potency [9]: inactive | Potency [2]: inactive | Potency [10]: inactive | Potency [20]: inactive | Potency [11]: inactive | Potency [3]: inactive | Potency [12]: inactive | Potency [13]: inactive

CCOC(=O)[C@H](CCc1ccccc1)N[C@@H](C)C(=O)N1[C@H](C(=O)O)C[C@H]2CCCC[C@@H]21
outcome [15]: inactive | outcome [16]: inactive | outcome [17]: inactive | outcome [18]: inactive

Cc1c(-c2ccccc2)oc2c(C(=O)OCCN3CCCCC3)cccc2c1=O
Potency [4]: inactive | Potency [5]: inactive | Potency [6]: inactive | Potency [7]: inactive | Potency [19]: inactive | Potency [8]: inactive | Potency [9]: inactive | Potency [2]: inactive | Potency [10]: inactive | Potency [20]: inactive | Potency [11]: inactive | Potency [3]: inactive | Potency [12]: inactive | Potency [13]: inactive | Potency [14]: inactive

CC(C)n1c(/C=C/[C@@H](O)C[C@@H](O)CC(=O)O)c(-c2ccc(F)cc2)c2ccccc21
Potency [1]: inactive | Potency [7]: 5.31 µM (active) | Potency [19]: 15 µM (active) | Potency [8]: 15.5 µM (active) | Potency [2]: 6.68 µM (active) | Potency [10]: 1.5 µM (active) | Potency [20]: 3.44 µM (active) | Potency [11]: 10.6 µM (active) | Potency [3]: inactive | Potency [13]: 7.5 µM (active) | Potency [14]: 6.92 µM (active)

CCCCCCCCCCCCOCCOCCOCCOCCOCCOCCOCCOCCOCCO
Potency [1]: inactive | Potency [5]: 16.8 µM (active) | Potency [7]: 21.1 µM (active) | Potency [8]: 19.5 µM (active) | Potency [9]: 21.1 µM (active) | Potency [2]: inactive | Potency [20]: inactive | Potency [11]: inactive | Potency [12]: 6.92 µM (active) | Potency [13]: inactive | Potency [14]: 15.5 µM (active)

CCCN(CCc1cccs1)[C@H]1CCc2c(O)cccc2C1
Potency [1]: inactive | Potency [5]: inactive | Potency [19]: inactive | Potency [9]: inactive | Potency [2]: inactive | Potency [20]: inactive | Potency [11]: inactive | Potency [3]: inactive | Potency [12]: inactive | Potency [13]: inactive

O=C(Nc1ncc([N+](=O)[O-])s1)c1cccs1
Potency [1]: inactive | Potency [8]: 24.6 µM (active) | Potency [20]: 24.4 µM (active) | Potency [11]: 23.7 µM (active) | Potency [12]: 12.3 µM (active) | Potency [14]: 30.9 µM (active)

Cc1ccc(S(=O)(=O)NC(=O)NC2CCCC2)cc1
Potency [4]: inactive | Potency [5]: inactive | Potency [6]: inactive | Potency [7]: inactive | Potency [19]: inactive | Potency [8]: inactive | Potency [9]: inactive | Potency [2]: inactive | Potency [10]: inactive | Potency [20]: inactive | Potency [11]: inactive | Potency [3]: inactive | Potency [12]: inactive | Potency [13]: inactive | Potency [14]: inactive

O=C(N/N=C/c1ccc([N+](=O)[O-])o1)c1ccc(O)cc1
Potency [1]: inactive | Potency [6]: inactive | Potency [2]: inactive | Potency [10]: inactive | Potency [12]: 13.8 µM (active)

Cn1c(=O)c2[nH]c(Br)nc2n(C)c1=O
Potency [4]: inactive | Potency [5]: inactive | Potency [6]: inactive | Potency [7]: inactive | Potency [8]: inactive | Potency [9]: inactive | Potency [2]: inactive | Potency [10]: inactive | Potency [20]: inactive | Potency [11]: inactive | Potency [3]: inactive | Potency [12]: inactive | Potency [13]: inactive | Potency [14]: inactive

CNCCCCOc1ccccc1Cc1ccccc1
Potency [1]: inactive | Potency [5]: inactive | Potency [7]: 26.6 µM (active) | Potency [9]: inactive | Potency [2]: inactive | Potency [20]: 24.4 µM (active)

CN(CCCN1c2ccccc2CCc2ccccc21)CC(=O)c1ccc(Cl)cc1
Potency [1]: inactive | Potency [5]: inactive | Potency [7]: inactive | Potency [19]: inactive | Potency [8]: inactive | Potency [9]: inactive | Potency [2]: inactive | Potency [10]: inactive | Potency [20]: inactive | Potency [11]: inactive | Potency [3]: inactive | Potency [13]: inactive

O=C(O)CCC(=O)Nc1ccc(S(=O)(=O)Nc2nccs2)cc1
Potency [5]: inactive | Potency [6]: inactive | Potency [7]: inactive | Potency [8]: inactive | Potency [9]: inactive | Potency [2]: inactive | Potency [20]: inactive | Potency [11]: inactive | Potency [3]: inactive | Potency [12]: inactive | Potency [13]: inactive | Potency [14]: inactive
